Results on nine molecules are retold here after PubChem BioAssay.

“And” between values parts separate entries of the source, which are not always exact repeats. Equal entries are not always repeated. For part of these data: Potency and affinity values are given separately. The source made the active and inactive calls.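 How the source made its calls, unless noted: active means compounds killing one labelled cell type while sparing the other, by normalised counts and ratio limits, not self-fluorescent; inactive means the rest.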

The nature of assay [1]: EMT-state selective cytotoxicity in co-culture – imaging, PC-3E GFP, TEM4-18 mCherry, primary screen (AID 1345086).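 On all read-outs here: cells exposed to compound for 72 h before imaging.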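 On red/green cell ratio (normalised): normalised mesenchymal count divided by normalised epithelial count so high means epithelial killing.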 Particulars: PC-3E GFP / TEM4-18 mCherry co-culture, imaging cell counts, at 1 µM; for red/green cell ratio (normalised): actives lie on both sides, counts scaled to control wells, 1 = unselective.
A short description of assay [2]: viability loss with induced miR-34 in A549 – imaging, A549 dox-inducible miR-34, nuclei and caspase counts, primary screen (AID 1347080;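 active means compounds whose cell count with miR-34 switched on is under 0.7 times the count with it off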). The following applies: A549 miR-34 inducible, Hoechst nuclei count, 48 h.
In assay [3] the target is NAD(+) hydrolase SARM1 (Homo sapiens) (UniProt Q6SZW1). The assay is described as follows: blocking NAD cleavage by SARM1 SAM-TIR – cell lysate, NAD-Glo luminescence (AID 1508614;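 active means compound whose remaining NAD level is above about 45 nM, limit read from the data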). Particulars: SAM-TIR HEK293T lysate NADase, at 1 µM, stronger effect = higher value.
Sequence of NAD(+) hydrolase SARM1 (Homo sapiens) (Q6SZW1 whole entry, looked up, the tested form may be a part): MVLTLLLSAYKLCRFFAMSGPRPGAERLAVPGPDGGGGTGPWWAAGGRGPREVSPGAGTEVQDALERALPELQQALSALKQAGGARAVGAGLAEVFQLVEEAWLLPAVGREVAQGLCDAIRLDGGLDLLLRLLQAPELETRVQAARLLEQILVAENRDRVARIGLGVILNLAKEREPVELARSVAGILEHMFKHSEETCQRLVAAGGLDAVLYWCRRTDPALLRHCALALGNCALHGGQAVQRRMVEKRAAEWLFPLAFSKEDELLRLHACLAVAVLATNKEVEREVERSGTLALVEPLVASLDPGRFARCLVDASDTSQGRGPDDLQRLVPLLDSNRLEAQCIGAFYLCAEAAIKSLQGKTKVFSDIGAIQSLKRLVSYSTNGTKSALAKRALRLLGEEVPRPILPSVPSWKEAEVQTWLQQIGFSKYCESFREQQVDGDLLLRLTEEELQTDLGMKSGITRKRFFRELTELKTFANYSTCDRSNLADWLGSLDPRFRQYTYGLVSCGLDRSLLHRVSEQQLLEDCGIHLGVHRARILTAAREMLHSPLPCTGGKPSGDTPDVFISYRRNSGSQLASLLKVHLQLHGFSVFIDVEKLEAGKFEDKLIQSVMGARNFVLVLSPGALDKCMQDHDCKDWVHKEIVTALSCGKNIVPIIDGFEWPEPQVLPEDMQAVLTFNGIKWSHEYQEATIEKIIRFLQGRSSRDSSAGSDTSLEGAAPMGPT
For assay [4], the target named is Mitogen-activated protein kinase 7 (Homo sapiens) (UniProt Q13164). Kind of assay: Gal4-ERK5 driven luciferase induction – cell-based, HTS, primary screen (AID 1508626;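 active means luciferase signal above three times the same-plate solvent-only control wells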;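 further: luciferase driven by Gal4-ERK5 fusion binding five Gal4 sites before minimal TATA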). The following applies: HeLa Gal4-ERK5 transactivation, 18 h, at 5 µM, stronger effect = higher value.
Sequence of Mitogen-activated protein kinase 7 (Homo sapiens) (Q13164 whole entry, looked up, the tested form may be a part): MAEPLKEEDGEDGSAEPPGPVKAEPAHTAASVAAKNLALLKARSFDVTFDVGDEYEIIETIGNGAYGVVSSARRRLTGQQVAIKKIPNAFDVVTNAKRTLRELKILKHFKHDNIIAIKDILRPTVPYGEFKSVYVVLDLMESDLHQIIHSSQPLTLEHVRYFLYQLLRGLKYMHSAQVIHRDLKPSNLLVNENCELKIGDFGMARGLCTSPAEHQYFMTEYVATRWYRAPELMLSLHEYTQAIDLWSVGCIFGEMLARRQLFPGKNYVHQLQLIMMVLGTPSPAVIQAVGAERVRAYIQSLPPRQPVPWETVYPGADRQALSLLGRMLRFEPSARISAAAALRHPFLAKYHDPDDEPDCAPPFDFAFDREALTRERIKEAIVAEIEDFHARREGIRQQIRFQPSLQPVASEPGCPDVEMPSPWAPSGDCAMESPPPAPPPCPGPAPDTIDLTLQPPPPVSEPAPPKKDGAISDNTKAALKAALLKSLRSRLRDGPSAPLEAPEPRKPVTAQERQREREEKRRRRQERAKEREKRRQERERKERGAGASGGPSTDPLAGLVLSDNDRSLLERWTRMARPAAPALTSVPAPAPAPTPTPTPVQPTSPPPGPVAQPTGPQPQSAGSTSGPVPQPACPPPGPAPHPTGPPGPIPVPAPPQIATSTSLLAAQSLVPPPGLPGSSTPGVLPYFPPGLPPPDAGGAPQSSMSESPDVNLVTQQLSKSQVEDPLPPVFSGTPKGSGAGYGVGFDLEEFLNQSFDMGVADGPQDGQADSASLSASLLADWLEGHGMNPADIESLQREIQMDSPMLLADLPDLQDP
Assay [5] is described as follows: P. berghei load reduction in hepatocytes – cell-based, HepG2, luciferase luminescence, HepG2 viability, primary screen (AID 624349; in the data active means parasite load remaining mostly below about 12%, no sharp cut-off; inactive means mostly above about 10%;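 further: 100% = mean of DMSO negative control wells on the same plate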). Particulars: P. berghei liver stage in HepG2, luciferase luminescence, concentration not given here; parasite load remaining: stronger effect = lower value; viability: measured here: HepG2 viability without parasites.
Assay [6] can be described thus: blockers of polyQ-driven CASP3 activation – cell-based (AID 1583). Particulars: polyglutamine-induced caspase-3 activation, cell assay; stronger effect = higher value;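 tested at 10 µM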.
Assay [7] is described as follows: yeast 75Q aggregation reduction – 75Q-TubU reporter (AID 1593). The following applies: Yeast 75Q polyglutamine aggregation reporter.
Assay [8] in a line: restoration of touch response, mutant HTT neurons – whole organism, C. elegans mechanosensory neurons, N-terminal huntingtin (AID 1599). The following applies: C. elegans polyQ-huntingtin mechanosensory neurons, stronger effect = higher value.
A short description of assay [9]: blockers of cytochrome c efflux from mitochondria – biochemical, purified mitochondria (AID 1603).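 Further: mouse liver mitochondria challenged with calcium chloride; signal normalized to the plate average as 100%.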 The following applies: stronger effect = lower value.
Assay [10] can be described thus: polyglutamine aggregate formation blockers (AID 1604). Particulars: polyglutamine-induced protein aggregation inhibition assay; stronger effect = higher value; tested at 2.5 µM.
Assay [11] can be described thus: glutamate transport activators, MN-1 cells, MN-1 cell line (AID 1612).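 Further: tested at 1 µM final; 0% = mean of DMSO vehicle wells on each plate; positive means more glutamate uptake than control and negative means less.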 Particulars: MN-1 motor neuron cells, stronger effect = higher value.
The nature of assay [12]: GFP-Q80 aggregate reduction, neuronal-like cells, cell-based, NGF-treated PC12, GFPQ80 (AID 1614).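 Further: lower means fewer inclusions and 0 means no inclusions at all.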 The following applies: PC12 NGF-treated GFP-polyQ80 inclusion reduction.
A short description of assay [13]: 75Q-TubH aggregate inhibition, S. cerevisiae, yeast (AID 1616). The following applies: S. cerevisiae 75Q-TubH polyglutamine aggregation suppression; stronger effect = higher value.
The mark [14] stands for this setting: measured here: epithelial PC-3E GFP cell survival.
Setting [15] is: measured here: mesenchymal TEM4-18 mCherry cell survival.
The mark [16] stands for this setting: stronger effect = lower value, cell number ratio, induced over uninduced.
[17] abbreviates: measured here: relative caspase fold change +Dox/-Dox.
[18] abbreviates: measured here: total cells with miR-34 induction, stronger effect = lower value.
[19] abbreviates: measured here: total cells without miR-34 induction.

Take `CC(=O)NS(=O)(=O)c1ccc(NC(=O)c2ccccc2C(=O)O)cc1`: the red/green cell ratio (normalised) in assay [1] was 0.81 (inactive). Moreover, the normalised cell number in [1] (setting [14]) was found to be 1.22; in assay [1] (setting [15]), 0.99. Moreover, the figures for the fold change in assay [2] (setting [16]) and in assay [2] (setting [17]) were 0.886 (inactive) and 0.953, respectively. The figures for the cell count in assay [2] (setting [18]) and in assay [2] (setting [19]) were 8920 and 10100, respectively. The remaining NAD in assay [3] was 10 nM (inactive). The luciferase signal in assay [4] is 100 AU (inactive).

For `CC(=O)Oc1c(C)cccc1C(=O)O`, the red/green cell ratio (normalised) in assay [1] was 0.87 (inactive). The figures for the normalised cell number in assay [1] (setting [14]) and in [1] (setting [15]) were 1.16 and 1, respectively. Besides, the results for the fold change in [2] (setting [16]) and in [2] (setting [17]) were 0.895 (inactive) and 0.783, respectively. In addition, the cell count was determined as 8780 in assay [2] (setting [18]) and 9810 in assay [2] (setting [19]). Further, the remaining NAD in assay [3] was 10 nM (inactive). Besides, the luciferase signal in assay [4] is 56 AU (inactive).

A word on the viability: it is a read-out of living cells in per cent, often relative to untreated cells. For the molecule `Nc1ccc(S(=O)(=O)[O-])cc1.Nc1ccc(S(=O)(=O)[O-])cc1.[Zn+2]`, the parasite load remaining in assay [5] is 34.7% (inactive). In assay [5], the viability is 93.6%. In addition, in [1], the red/green cell ratio (normalised) was 0.95 (inactive). In addition, the normalised cell number in assay [1] (setting [14]) is 1.26; in assay [1] (setting [15]), 1.2. In addition, the fold change in [2] (setting [16]) is 0.91 (inactive); in assay [2] (setting [17]), 2.98. The values for the cell count in [2] (setting [18]) and in [2] (setting [19]) were 11500 and 12600, respectively. Moreover, the luciferase signal in [4] is 56 AU (inactive).

Turning to `CC(C)(CO)C(O)C(=O)NCCCO` (stereo not drawn), in [5], the parasite load remaining was 56.4% (inactive). Moreover, the viability in [5] was determined as 105%. The red/green cell ratio (normalised) in [1] is 1.08 (inactive) and 0.9 (inactive). The normalised cell number in assay [1] (setting [14]) is 1.14 and 1.02; in [1] (setting [15]), 1.23 and 0.92. Besides, the fold change in assay [2] (setting [16]) is 0.911 (inactive); in [2] (setting [17]), 4.72. For the same molecule, the cell count came out at 11800 in assay [2] (setting [18]) and 13000 in [2] (setting [19]). Besides, in assay [4], the luciferase signal is 68 AU (inactive).

Usually inhibition stands for the relative decrease from the control value, in per cent. Molecule `CO[C@@]1(NC(=O)CSCC#N)C(=O)N2C(C(=O)O)=C(CSc3nnnn3C)CSC21` (stereo partly drawn) registered an inhibition in [6] of 20.8%. In addition, in assay [7], the score was 1.29. The molecule further gave a rescue above control in assay [8] of -0.81. In addition, the cytochrome c release ratio in assay [9] was 0.56. Moreover, in assay [10], the inhibition of aggregation is 33.3%. For the same molecule, the glutamate uptake change in assay [11] was -5.52%. The molecule also displayed an inclusion score in assay [12] of 2. Further, in assay [13], the aggregation suppression score was found to be 1.5. In addition, the parasite load remaining in assay [5] is 99.4% (inactive) and 54.5% (inactive). In addition, the viability in assay [5] was 73% and 111%. In [1], the red/green cell ratio (normalised) was 0.89 (inactive). In addition, the results for the normalised cell number in assay [1] (setting [14]) and in assay [1] (setting [15]) were 1.07 and 0.95, respectively. Further, the fold change in [2] (setting [16]) is 0.923 (inactive); in assay [2] (setting [17]), 3.61. In addition, the cell count in assay [2] (setting [18]) was 12200; in assay [2] (setting [19]) it was 13200.

As to `CC(=O)Nc1ccc(S(=O)(=O)c2ccc(NC(C)=O)cc2)cc1`, the parasite load remaining in assay [5] is 52.4% (inactive). The viability in assay [5] stood at 147%. Further, in assay [1], the red/green cell ratio (normalised) was 0.78 (inactive). Also, the normalised cell number turned out to be 1.22 in assay [1] (setting [14]) and 0.95 in assay [1] (setting [15]). In addition, the fold change in [2] (setting [16]) is 0.909 (inactive); in assay [2] (setting [17]) it was 4.36. In addition, the cell count in assay [2] (setting [18]) is 10600; in assay [2] (setting [19]) it was 11700. Besides, the remaining NAD in assay [3] was 25 nM (inactive). Also, the luciferase signal in assay [4] is 44 AU (inactive).

With `FC(F)(Cl)C(F)(F)Cl`, the red/green cell ratio (normalised) in assay [1] is 1.02 (inactive). Besides, the figures for the normalised cell number in assay [1] (setting [14]) and in [1] (setting [15]) were 0.91 and 0.93, respectively. The fold change in assay [2] (setting [16]) was 0.926 (inactive); in assay [2] (setting [17]), 0.734. The cell count was determined as 9510 in assay [2] (setting [18]) and 10300 in assay [2] (setting [19]). Further, in assay [3], the remaining NAD was 10 nM (inactive).

For `CN(C)[C@@H]1C(=O)C(C(=O)NCN2CCCC2)=C(O)[C@@]2(O)C(=O)C3=C(O)c4c(O)cccc4[C@@](C)(O)[C@H]3C[C@@H]12`, the parasite load remaining in [5] was 26.9% (inactive). Also, the viability in [5] amounted to 99.8%. For the same molecule, the red/green cell ratio (normalised) in [1] was 0.9 (inactive). The results for the normalised cell number in assay [1] (setting [14]) and in assay [1] (setting [15]) were 1.09 and 0.97, respectively. Besides, the fold change in assay [2] (setting [16]) was 0.855 (inactive); in assay [2] (setting [17]), 4.3. The cell count came to 11700 in assay [2] (setting [18]) and 13600 in assay [2] (setting [19]). Also, the remaining NAD in assay [3] was 10 nM (inactive). Moreover, the luciferase signal in assay [4] is 112 AU (inactive).

With `Oc1ccc2ccccc2c1`, in assay [1], the red/green cell ratio (normalised) is 0.96 (inactive). For the same molecule, the values for the normalised cell number in assay [1] (setting [14]) and in assay [1] (setting [15]) were 0.82 and 0.79, respectively. Moreover, the figures for the fold change in assay [2] (setting [16]) and in assay [2] (setting [17]) were 0.874 (inactive) and 1.01, respectively. The cell count was determined as 7170 in assay [2] (setting [18]) and 8200 in assay [2] (setting [19]). In addition, in assay [3], the remaining NAD was 10 nM (inactive).
